FMDV inh: High Throughput Screening for Foot and Mouth Disease Virus Antivirals; FMDV antiviral cell-based qHTS; AID 1159524, 2015; hit rate 1.2% among 410,000; Potency, µM (titrated, usually from 57.9 µM), inactives show at the highest dose activity change, negative = inhibition, hits mostly inhibitors; calls by dose curve; tested in HEK293T cells; also: read-out not given here; potency is read from the fitted curve at half-maximal effect; % is scaled to controls: 0 for no effect and ±100 for the full control effect; nearly all actives have a fitted effect of over 45% in size
Marburg entry inh: qHTS for inhibitors of binding or entry into cells for Marburg Virus | Marburg virus pseudotyped entry inhibition, cell reporter | Potency, µM (top dose mostly 37.8 µM), for inactives: at the top dose activity change, negative = inhibition, most hits filed as inhibitors | hit rate 1.8% among 300,000 | AID 540276, 2011; calls by dose curve; tested in HEK293 cells; also: potency is read from the fitted curve at half-maximal effect; % is scaled to controls: 0 for no effect and ±100 for the full control effect
SARS PLP yeast: qHTS of Yeast-based Assay for SARS-CoV PLP; AID 485353, 2010; Potency, µM (doses to about 32.9 µM), for the others: at the highest dose activity, positive = growth rescue, most hits filed as activators; hit rate 0.19% among 330,000; S. cerevisiae expressing SARS-CoV PLpro, growth rescue; calls by dose curve; also: potency is read from the fitted curve at half-maximal effect; 0% is about no effect; nearly all actives have a fitted effect of over 55% in size
HCMV antiviral: qHTS Assay for inhibitors of the human cytomegalovirus (HCMV); HFF cells, HCMV-luciferase reporter, 72 h; active compounds read low; activity change, negative = inhibition, % at 57.5 µM; hit rate 4.5% among 410,000; AID 1259415, 2018; in the data active = activity change below about -60%; inconclusive = no clear call, values can overlap the other calls; inactive = above about -39%; also: % is scaled to controls: 0 for no effect and ±100 for the full control effect
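After 16 h attachment at 37C, HFF cells received test compound and HCMV-luciferase (1 PFU/cell); reporter luminescence read 72 h later, data normalized against buffer-only and known inhibitor Salinomycin.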
HCV inhibitor: qHTS Assay for Inhibitors of Hepatitis C Virus (HCV). Potency, µM (titrated, usually from 41.8 µM), without a hit: at the highest dose activity change, negative = inhibition, usual class: inhibitors. hit rate 3.4% among 340,000. Huh7.5.1 HCVcc-Cre infection, luciferase reporter, 44 h; active = well fitted inhibition curve with a large enough effect; inconclusive = small, poorly fitted or top-dose-only effect, or another doubt; inactive = no such curve, though single readings can be large or run the other way; also: potency is read from the fitted curve at half-maximal effect; % is scaled to controls: 0 for no effect and ±100 for the full control effect
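Luciferase read-out (15 sec integration) after a 15 min room-temperature substrate step quantifies HCVcc-Cre infection. Cells, 1,000 per well, had compound added 4 h post-plating, then virus at ~0.5 moi, and were cultured 44 h.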
LASV entry inh: qHTS for Inhibitors of binding or entry into cells for Lassa Virus. Lassa virus pseudotype entry inhibition, cell reporter. Potency, µM (highest dose often 37.9 µM), inactives show at the top dose activity change, negative = inhibition, usual class: inhibitors. hit rate 1.2% among 300,000; calls by dose curve; tested in HEK293 cells; also: potency is read from the fitted curve at half-maximal effect; % is scaled to controls: 0 for no effect and ±100 for the full control effect; nearly all actives have a fitted effect of over 50% in size
Numbers without * were called inactive; ? = inconclusive; · = no result shown; [ ] = another dose, or the depositor's remark. Rows were chosen to be rich in hits. Some 8% of all compounds tested hit in one or more screens of this group.

SMILES	FMDV inh	Marburg entry inh	SARS PLP yeast	HCMV antiviral	HCV inhibitor	LASV entry inh
COc1ccc(N(C(=O)CNS(=O)(=O)c2ccccc2)C(C(=O)NCc2ccco2)C(C)C)cc1 (stereo unspecified)	-18.3%	-16.7%[46.1 µM]	0.5%	16.5	9.3%	-9.7%[46.1 µM]
Cn1c(=O)c2c(ncn2CCOc2ccc(Br)cc2)n(C)c1=O	?	-24.4%[46.1 µM]	-1.3%	?	10µM*	-0.3%[46.1 µM]
CC[C@]12CCCN3CCc4c(n(c5ccccc45)[C@@](O)(C(=O)OC)C1)[C@@H]32	-23.9%	·	-2.5%	-32.7	-4.6%	·
CCC(=O)c1ccc(OCC(=O)OCC(=O)NCCC2=CCCCC2)cc1	-20.1%	?	-2.8%	-17.6	-15.1%	6.8%
Cc1cccc([C@@H]2[C@@H]3C(=O)N(Cc4ccccc4)C(=O)[C@@H]3[C@]3(Cc4ccccc4)C(=O)N(c4ccc(C(F)(F)F)cc4)C(=O)N23)c1	-20.7%	·	-0.1%	?	5.1%	·
COc1ccc(-c2cc(C(=O)NNC(=O)c3csc(N4CCOCC4)n3)c3ccccc3n2)cc1OC	-16.5%	?	-1.7%	-11.8	10µM*	-8.5%
NC(=S)NN=C1c2cc(OCCN3CCOCC3)ccc2-c2ccc(OCCN3CCOCC3)cc21	17.8µM*	?	0.0%	·	3.98µM*	?
CC(C)n1cc(/C=N/Nc2ccc(C(=O)O)cc2)c2ccccc21	3.55µM*	4.8%[46.1 µM]	-2.9%	-39.4	-2.7%	-22.8%[46.1 µM]
CCN1CCN(c2ccc(S(=O)(=O)N3CCOCC3)cc2NC(=O)COc2ccc(F)cc2Cl)CC1	-2.7%	?	20.4%	4.6	1.7%	2.9%[46.1 µM]
CCCS(=O)(=O)N1CCN(Cc2ccc3c(c2)c2ccccc2n3CC)CC1	?	10.3µM*	-15.8%	3.6	?	?
O=C(NCC1OCCc2ccccc21)c1ccc(NC(=O)c2ccc(Cl)cc2Cl)cc1 (stereo unspecified)	?	-27.7%	26.4%	-8.3	?	-19.0%
Cc1cccc(C(=O)N2CCc3cc(-c4nc(NC(=O)Cn5nnc6ccccc6c5=O)sc4C)ccc32)c1	·	6.7%	7.2%	·	-11.5%	-9.4%
C=CCNC(=O)c1onc(CSc2ccc(F)c(F)c2)c1C(=O)NCC=C	-11.7%	·	·	-66.1*	-25.6%	·
Cc1ccccc1OCCn1c(=N)n(C(C)C)c2ccccc21	?	?	·	-68.9*	·	-24.5%[46.1 µM]
Cc1ccccc1CSc1nc(-c2cccc(F)c2)nc2c1Cc1c(CO)cnc(C)c1O2	-20.2%	·	·	12.5	·	15.7%[46.1 µM]
COc1ccc(-c2oc(NC(C)=O)c(C#N)c2-c2ccc(OC)cc2)cc1	-10.7%	-1.4%	0.6%	23.0	-16.2%	6.6%
Cc1ccc(C)c(N2CCN(C(=O)c3cccc(-n4c(C)nc5cccnc54)c3)CC2)c1	25.1µM*	·	·	0.0	·	?
CC(C)=CCC/C(C)=C/CNC(=O)C[C@H]1C[C@H](C(=O)N(C(C)C)C(C)C)[C@@]2(C)c3[nH]c4cc(-c5ccco5)ccc4c3CCN2C1=O	0.0%	·	-0.7%	-15.4	-21.6%[8.37 µM]	·
COc1ccc(OC)c(C(=O)N(C)C2CCCN(Cc3ccccc3F)C2)c1 (stereo unspecified)	-0.5%	·	-8.4%	-14.0	13.0%	·
CC1CN(C(=O)c2ccccc2OCc2ccc(Cl)cc2Cl)CC(C)O1 (stereo unspecified)	-22.1%	·	-2.0%	?	14.1µM*	·
COc1ccccc1-c1nc(C(=O)NCC2CCCO2)cc2c1[nH]c1ccccc12 (stereo unspecified)	-23.9%	·	-19.9%	·	?	·
COC(=O)c1ccc(N=c2sc(C(=O)OC)cc(=O)n2C)cc1	31.6µM*	·	3.8%	20.5	10.6%	·
CC(C)Cc1nc2oc3c(Cl)ncnc3c2c2c1CCCC2	?	-4.5%[46.1 µM]	-3.1%	29.2	-14.8%	16.1%
Cc1ccc(NC(=O)CSc2nnc(-c3ccco3)c(-c3ccco3)n2)cc1	-5.2%	-15.9%	?	9.9	?	2.82µM*
COc1ccccc1NC(=O)N1CC=C(c2c[nH]c3ccccc23)CC1	-2.0%	20.9%[46.1 µM]	·	43.4	·	·
SMILES	FMDV inh	Marburg entry inh	SARS PLP yeast	HCMV antiviral	HCV inhibitor	LASV entry inh
COc1ccc(-c2oc(NC(=O)c3ccc(C)cc3)c(C#N)c2-c2ccc(OC)cc2)cc1	2.3%	?	10.1%	8.8	-26.5%	-24.2%
S=c1[nH]cnc2scc(-c3ccccc3)c12	-15.7%	15.6%	?	-77.4*	-4.2%	-13.0%
CNC(=S)NNC(=O)COc1cccc(C)c1C	5.3%	-1.2%	10µM*	2.7	-10.9%	9.2%
NC(=O)N=Nc1c(O)[nH]c2ccc([N+](=O)[O-])cc12	-12.6%	·	0.1%	-19.6	5.4%	·
C=CCC(C#N)(c1ccc(OC)c(OC)c1)c1cnccn1 (stereo unspecified)	-10.4%	·	1.9%	-64.9*	-0.7%	·
CN(C)CCCn1c2c3ccccc3ccc2c2oc(=O)c3ccccc3c21	-8.3%	?	·	-91.8*	?	?
CN1CCN(C(=O)CN2C(=O)NC(C)(c3ccc4ccccc4c3)C2=O)CC1 (stereo unspecified)	-14.0%	-2.3%	-2.0%	?	-16.3%	1.5%
COCCNC(=O)C(=O)NNC(=O)CCc1ccccc1	9.6%	·	0.6%	-12.1	8.7%	·
CC(C)CN(C(=O)COC(=O)c1c(Cl)ccc(Cl)c1Cl)C1CCS(=O)(=O)C1 (stereo unspecified)	-12.7%	-27.8%[46.1 µM]	0.9%	-21.3	-26.9%	-6.4%
CCCCn1nc(C(=O)Nc2ccc3c(c2)OCCO3)c2ccccc2c1=O	-1.7%	·	-9.5%	-68.6*	?	·
Cc1cc(-c2ccnc(-n3ncc(C(=O)NCC4CCCN(C)C4)c3C3CC3)n2)c(C)s1 (stereo unspecified)	-3.0%	·	·	·	·	·
CCCc1nc2oc3c(NCCN(C)C)ncnc3c2c2c1CCCC2	-13.4%	?	-3.1%	33.8	?	16.4µM*
CCOC(=O)c1ccc(NC(=O)c2ccc(NS(C)(=O)=O)cc2)cc1	·	14.3%	-1.5%	?	11.2µM*	-5.2%
c1ccc(Cn2ccc(-c3cnc(-c4ccccc4)s3)n2)cc1	-17.0%	?	-3.1%	57.6	?	11.2µM*
CC(=O)N1CCN2C(=O)C1CCCC(=O)c1cc(C(C)C)ccc12 (stereo unspecified)	19.2%	0.4%	0.6%	-67.4*	19.9%	7.3%
Cc1cc(C)cc(-n2ncc3c2CCCC3NC(=O)CN2CCCC2=O)c1 (stereo unspecified)	-15.5%	·	3.7%	-23.2	2.6%	·
C[C@H](CO)N1C[C@H](C)[C@@H](CN(C)C(=O)Nc2ccccc2)Oc2ncc(-c3ccc(C#N)cc3)cc2C1=O	66.3%	·	·	-2.6	·	·
CN1CCN(NC(=S)Nc2ccc(Oc3ccccc3)cc2)CC1	?	?	-0.3%	-66.9*	?	-3.7%[46.1 µM]
N#Cc1c(N2CCN(c3ccc([N+](=O)[O-])cc3)CC2)[n+](=O)c2ccc(Cl)cc2n1[O-]	?	?	·	4.8	?	10µM*
Cc1ccc(S(=O)(=O)CC2CSc3nc4ccccc4n32)cc1 (stereo unspecified)	?	?	-1.1%	-71.9*	?	?
CS(=O)(=O)c1nc(S(=O)(=O)c2ccc(Cl)cc2)c(N2CCN(CCO)CC2)s1	-9.1%	·	?	-62.9*	-1.8%	·
O=C1CSC(c2cccc([N+](=O)[O-])c2)N1Cc1ccccc1 (stereo unspecified)	?	?	1.2%	-34.9	19.3%	29.7%[46.1 µM]

Bioassay records (PubChem)
